Granule exo inh – lytic granule exocytosis inhibition; TALL-104 LAMP-1 surface exposure, flow cytometry; cells stimulated with thapsigargin and PMA; inhibition, % at 10 µM; 360,000 compounds, 0.66% hits; AID 651702;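 active = inhibition above about 55%, limit read from the data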
PRMT1 FP inh – inhibitors of human PRMT1 | recombinant PRMT1, activity-based probe fluorescence polarization | AID 652257 | inhibition, % at 2.79 µM | 370,000 compounds, 1.3% hits;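 active = inhibition above about 21% made by adding two undisclosed values, limit read from the data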
ABHD5-PLIN5 inh – blocks binding of human ABHD5 to perilipin-5; Q00G26+Q8WTS1; Split G. princeps luciferase complementation, luminescence, 4 h; inhibition, % at 4 µM; 360,000 compounds, 0.78% hits; AID 602281;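 active = inhibition above the mean inhibition across every tested compound plus 3 SD, cut at about 22% in these data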
Target sequence (Q00G26 whole entry, looked up): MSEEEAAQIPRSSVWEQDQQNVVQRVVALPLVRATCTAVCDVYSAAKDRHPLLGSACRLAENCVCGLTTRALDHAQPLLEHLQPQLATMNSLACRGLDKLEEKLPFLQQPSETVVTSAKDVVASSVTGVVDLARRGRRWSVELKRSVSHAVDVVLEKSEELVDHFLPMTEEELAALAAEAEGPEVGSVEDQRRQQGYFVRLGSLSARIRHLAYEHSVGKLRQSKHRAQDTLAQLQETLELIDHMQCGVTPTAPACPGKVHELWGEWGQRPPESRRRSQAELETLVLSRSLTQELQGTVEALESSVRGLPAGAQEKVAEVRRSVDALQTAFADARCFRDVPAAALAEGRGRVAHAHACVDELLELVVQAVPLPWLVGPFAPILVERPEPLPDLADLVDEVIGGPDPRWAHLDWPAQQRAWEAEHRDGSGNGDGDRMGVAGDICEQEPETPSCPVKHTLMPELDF
Target sequence (Q8WTS1 whole entry, looked up): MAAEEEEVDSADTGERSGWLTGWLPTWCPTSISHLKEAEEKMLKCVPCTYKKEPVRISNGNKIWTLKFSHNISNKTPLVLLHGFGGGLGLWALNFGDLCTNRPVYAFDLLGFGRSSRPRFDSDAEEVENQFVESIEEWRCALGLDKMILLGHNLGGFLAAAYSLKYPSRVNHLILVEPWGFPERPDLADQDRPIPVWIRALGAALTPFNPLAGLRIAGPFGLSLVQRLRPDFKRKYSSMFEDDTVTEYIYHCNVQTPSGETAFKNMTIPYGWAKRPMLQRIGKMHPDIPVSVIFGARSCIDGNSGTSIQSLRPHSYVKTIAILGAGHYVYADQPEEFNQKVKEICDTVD
NOD2 RIPK2 PPI – NOD2-RIPK2 protein interaction inhibition. CHO BLA complementation NOD2-RIPK2, CCF4 ratio. O43353. inhibition, % at 4.98 µM. 360,000 compounds, 0.38% hits. AID 624267; in the data active = inhibition above about 21%
TLR9-MyD88 block – blocks human TLR9 binding to MyD88. Q9NR96+Q99836. CHO BLA complementation TLR9-MyD88, CCF4 FRET ratio. inhibition, % at 4.98 µM. 340,000 compounds, 0.21% hits;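 active = inhibition above the mean over all tested compounds plus 3 SD, cut at about 21% in these data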
TLR4-MyD88 BLA – TLR4-MyD88 interaction inhibition in cells | 200,000 compounds, 0.18% hits | HeLa CL3-4 TLR4/MyD88 BLA complementation, FRET ratio | O00206+Q99836 | inhibition, % at 8.4 µM | AID 861; in the data active = inhibition above about 25%
Large screens that a line does not name were inactive. Only some compounds are listed: those with a hit (about 2.6% of all), similar ones and a draw of the others.

CC(C)CCNC(=O)C(NS(=O)(=O)c1ccc2c(c1)c(=O)n(C)c(=O)n2C)c1ccccc1 (configuration not stated)	PRMT1 FP inh 21
CN1CCCN(S(=O)(=O)c2ccc3c(c2)CCC(=O)N3)CC1	none (no result: Granule exo inh, ABHD5-PLIN5 inh, NOD2 RIPK2 PPI, TLR9-MyD88 block, TLR4-MyD88 BLA)
COc1ccccc1NC1=C(NC(C)=O)C(=O)c2ccccc2C1=O	Granule exo inh 90.2, PRMT1 FP inh 24.6
C/C(=N\NC(=O)Cc1cccs1)c1ccco1	none (no result: Granule exo inh, ABHD5-PLIN5 inh, NOD2 RIPK2 PPI, TLR9-MyD88 block, TLR4-MyD88 BLA)
O=Nc1ccc(Cl)cn1	none (no result: Granule exo inh, ABHD5-PLIN5 inh, NOD2 RIPK2 PPI, TLR9-MyD88 block, TLR4-MyD88 BLA)
O=C(COc1cccnc1[N+](=O)[O-])c1ccc(Cl)s1	PRMT1 FP inh 52 (no result: TLR4-MyD88 BLA)
COc1cccc2c1C(=O)c1c(O)c3c(c(O)c1C2=O)C[C@@](O)(C(=O)CO)C[C@@H]3OC1CC(N)C(O)C(C)O1 (some centres not stated)	PRMT1 FP inh 140.8 (no result: TLR4-MyD88 BLA)
COc1cccc(Nc2nc(N)nc(CCl)n2)c1	Granule exo inh 68.2 (no result: TLR4-MyD88 BLA)
Cc1cccc2sc(NNC(=O)c3ccc(S(=O)(=O)N4CCc5ccccc5C4)cc3)nc12	ABHD5-PLIN5 inh 23
O=C(NCc1ccco1)c1ccc(-c2ccc3nccn3c2)cc1	ABHD5-PLIN5 inh 22 (no result: TLR9-MyD88 block, TLR4-MyD88 BLA)
O=S(=O)(O)c1cccc2cccc(Nc3ccccc3)c12	PRMT1 FP inh 25.1 (no result: TLR4-MyD88 BLA)
CC(=O)c1cccc(NC(=O)/C(=C\c2cccnc2)NC(=O)c2ccco2)c1	none
COc1cccc2c1C(=O)c1c(O)c3c(c(O)c1C2=O)C[C@@](O)(C(=O)CO)C[C@@H]3O[C@H]1C[C@H](N)[C@H](O)[C@H](C)O1	PRMT1 FP inh 128.8
C#CC(=O)N(c1cccc(OC)c1)C(C(=O)NC1CCCC1)c1cccs1 (configuration not stated)	ABHD5-PLIN5 inh 22.9
CC(C)(C)c1ccc(CN2N=Nc3ccccc3S2(=O)=O)cc1	Granule exo inh 97
Cc1ccc(NC(=S)N(CCN(C)C)Cc2cccs2)c(C)c1	PRMT1 FP inh 22
CCCCc1ccc(-n2c(Cc3cccs3)n[nH]c2=S)cc1	PRMT1 FP inh 21.4
Cc1cccc(Nc2n[nH]c(=S)s2)c1C	PRMT1 FP inh 24.4
CC1(C(=O)Nc2ccc3c(c2)OCO3)CCN1C(=O)c1ccco1 (configuration not stated)	none (no result: TLR9-MyD88 block, TLR4-MyD88 BLA)
Cc1ccc(NC(=O)C2C3C=CC(O3)C2C(=O)O)cc1C (configuration not stated)	none (no result: TLR4-MyD88 BLA)
O=C1C2C3C=CC(C3)C2C(=O)N1CCCCCCN1C(=O)C2C3C=CC(C3)C2C1=O (configuration not stated)	none
Cc1ccc(NC(=O)CSCC(=O)NNC(=O)c2ccoc2C)cc1	none (no result: TLR4-MyD88 BLA)
Oc1cccc(C=Nc2cccc3ccccc23)c1O	PRMT1 FP inh 38 (no result: TLR4-MyD88 BLA)
O=C(COc1cccnc1[N+](=O)[O-])Nc1c(Cl)cccc1Cl	none (no result: TLR4-MyD88 BLA)
O=C1/C(=C/c2ccncc2)SC(=S)N1Nc1ccccc1	Granule exo inh 61.1 (no result: TLR9-MyD88 block, TLR4-MyD88 BLA)
CN(C(=O)C(C)(C)C)[C@H]1C[C@H]2c3[nH]c4ccccc4c3CCN2C(=O)[C@H]1CO	none (no result: TLR4-MyD88 BLA)
Oc1ccccc1/C=N/n1c(-c2ccccc2)n[nH]c1=S	none (no result: TLR4-MyD88 BLA)
COc1ccc(Cn2c(C)nc3c(c2=O)c2nc4ccccc4nc2n3Cc2ccco2)cc1	PRMT1 FP inh 39.6, ABHD5-PLIN5 inh 32.6 (no result: TLR4-MyD88 BLA)
Cc1c(Br)c([N+](=O)[O-])nn1CCCC(=O)Nc1sc2c(c1C#N)CCC2	none
Oc1cccc(C=NCc2ccccc2)c1O	PRMT1 FP inh 36
Cc1nc2ccccc2n2c(O)c(CC(=O)O)cc12	PRMT1 FP inh 44
C[C@@H](CSc1ccc(Br)cc1)CN1CC[C@H](O)CCC1=O	none (no result: TLR4-MyD88 BLA)
CCN1C(=O)[C@H]2[C@@H](c3ccc(-c4ccccc4)cc3)N[C@@](CC(C)C)(C(=O)OC)[C@H]2C1=O	none (no result: TLR4-MyD88 BLA)
Cc1cc2c(nc1C)CCCN2S(=O)(=O)c1cccs1	none (no result: Granule exo inh, ABHD5-PLIN5 inh, NOD2 RIPK2 PPI, TLR9-MyD88 block, TLR4-MyD88 BLA)
COc1ccc(N2CSC3=C(C#N)C(c4cccs4)CC(=O)N3C2)cc1 (configuration not stated)	none
Cc1cccc(Nc2nc(N)nc(CCl)n2)c1	Granule exo inh 69.7 (no result: TLR4-MyD88 BLA)
C#CCN1CC(N(C)CCO)CS1(=O)=O (configuration not stated)	none (no result: Granule exo inh, ABHD5-PLIN5 inh, NOD2 RIPK2 PPI, TLR9-MyD88 block, TLR4-MyD88 BLA)
Cc1ccc(NC(=O)N2CCC(c3nc4ccc(Cl)cc4[nH]3)CC2)cc1F	none (no result: Granule exo inh, ABHD5-PLIN5 inh, NOD2 RIPK2 PPI, TLR9-MyD88 block, TLR4-MyD88 BLA)
CN1CCCCC(NC(=O)c2ccc(C#N)cc2)C1=O (configuration not stated)	none (no result: Granule exo inh, ABHD5-PLIN5 inh, NOD2 RIPK2 PPI, TLR9-MyD88 block, TLR4-MyD88 BLA)
CCOC(=O)C1=C(C(=O)OCC)C2N(Cc3ccc(C#N)cc3)c3ccccc3[C@@]23C[C@@H](C(=O)OC)N(S(=O)(=O)c2ccccc2C)C3=N1 (some centres not stated)	none (no result: Granule exo inh, ABHD5-PLIN5 inh, NOD2 RIPK2 PPI, TLR9-MyD88 block, TLR4-MyD88 BLA)
CCOc1cc(C2C(C#N)=C(N)OC(C)=C2C(C)=O)c(Br)c(Br)c1OC(C)C (configuration not stated)	none (no result: PRMT1 FP inh)
O=C(N[C@@H](Cc1ccccc1)C(=O)N1CCC2CCN(S(=O)(=O)c3ccccc3)CC21)[C@@H]1CCCN1 (some centres not stated)	none (no result: Granule exo inh, ABHD5-PLIN5 inh, NOD2 RIPK2 PPI, TLR9-MyD88 block, TLR4-MyD88 BLA)
Cc1cc(Nc2cccc([N+](=O)[O-])c2)cc(=O)n1-c1cccc([N+](=O)[O-])c1	none (no result: Granule exo inh, ABHD5-PLIN5 inh, NOD2 RIPK2 PPI, TLR9-MyD88 block, TLR4-MyD88 BLA)
COc1ccc(OC)c(S(=O)(=O)Nc2cccc3c(O)cccc23)c1	none (no result: TLR9-MyD88 block, TLR4-MyD88 BLA)
Nc1cc(-c2ccncc2)c[nH]c1=O	PRMT1 FP inh 24
